Source: PubChem
GBA activity up: enhancers of human beta-glucosidase activity in Gaucher fibroblasts. L444P Gaucher fibroblasts, 4-MU-glucoside fluorescence, 3 days. activation, % at 10 µM. actives 0.44% (n = 30,000). AID 784; in the data active = activation above about 65%;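 note: 0% = vehicle wells and 100% = positive control wells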
Target sequence (P04062 whole entry L483P): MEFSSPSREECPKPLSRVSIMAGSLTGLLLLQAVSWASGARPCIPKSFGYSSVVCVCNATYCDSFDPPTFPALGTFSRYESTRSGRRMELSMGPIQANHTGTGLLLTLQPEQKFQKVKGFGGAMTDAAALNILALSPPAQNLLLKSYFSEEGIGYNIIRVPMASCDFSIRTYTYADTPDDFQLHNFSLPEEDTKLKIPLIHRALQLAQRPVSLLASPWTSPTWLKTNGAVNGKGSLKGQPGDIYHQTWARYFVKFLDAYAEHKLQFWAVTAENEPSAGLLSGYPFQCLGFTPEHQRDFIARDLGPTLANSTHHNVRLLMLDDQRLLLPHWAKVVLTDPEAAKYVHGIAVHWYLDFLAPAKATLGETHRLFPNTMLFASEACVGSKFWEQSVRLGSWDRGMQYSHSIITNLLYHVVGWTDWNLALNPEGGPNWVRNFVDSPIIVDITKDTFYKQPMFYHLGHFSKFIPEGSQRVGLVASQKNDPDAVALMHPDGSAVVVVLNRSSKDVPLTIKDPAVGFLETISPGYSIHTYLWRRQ
An asterisk follows results filed as active. This excerpt belongs to a sample that is enriched for hits.

SMILES | GBA activity up
COc1cccc(NC(=O)C2C3C=CC4(O3)C2C(=O)N(C2CC2)C4C(=O)NC2CCCCC2C)c1 (configuration not stated) | -10
Cn1c(=O)[nH]c(=O)c2c1nc(N1CCCCC1)n2CCOc1ccccc1 | -44
Brc1ccc(C2=Nn3c(nnc3-c3cccnc3)SC2)s1 | 98*
CCOC(=O)c1cc2sccc2n1CC(=O)N1CCCC1 | 18
CCOCCCNC(=O)c1cn(C)c(=O)c2cc(OC)c(OC)cc12 | -53
CSc1nc2ccccc2n1CC(=O)Nc1c(C)n(C)n(-c2ccccc2)c1=O | -12
Cc1cc(NC(=O)CSc2nc(-c3ccccc3)c(C#N)c(=O)[nH]2)no1 | 6
Cc1cccc2c(=O)oc(-c3ccc4c(c3)C(=O)N(CC3CCCO3)C4=O)nc12 (configuration not stated) | -4
Cc1ccc(-n2c(=O)c(C#N)cc3c(=O)n4ccccc4nc32)cc1 | 134*
Cc1ccc(NC(=O)CN(C)S(=O)(=O)c2cccc3nsnc23)cc1Cl | -39
O=C(CCN1C(=O)c2ccccc2C1=O)N1CCC(c2ccccc2)C1 (configuration not stated) | -2
CC(=O)Nc1cccc(OCC(O)Cn2cnc3ccccc32)c1 (configuration not stated) | -12
CC1(C)CC(=O)N(CC(=O)O)c2ccccc2S1 | 88*
Cc1cc(C)nc(N2CCN(c3nc(C)nc4c3oc3ccccc34)CC2)n1 | -8
C1CCN(c2nc(N3CCCCC3)nc(N3CCNCC3)n2)CC1 | -65
O=C(Oc1ccccc1)c1cc2ccccc2o1 | -3
CCCc1nc2ccccc2c(=O)n1/N=C/c1c(C)[nH]n(-c2ccc(C)cc2)c1=O | -6
O=C(NCCCn1ccnc1)Nc1ccc(Cl)c(Cl)c1 | -3
Cc1cccc(NC(=O)c2cnc3n(c2=O)CCS3)c1 | -8
Cc1nn(-c2ccc(F)cc2)c2c1cc(C#N)c1nc3ccccc3n12 | 20
Cc1ccc2c(c1)N(CC(=O)O)C(=O)CO2 | -7
COc1ccc(C)cc1S(=O)(=O)N(C)CC(=O)N1CCCCCC1 | -12
COc1ccc(-n2c(=O)cc(N3CC(C)OC(C)C3)[nH]c2=O)cc1 (configuration not stated) | 27
COc1cc(OC)nc(NC(=O)CSc2nnc(-c3ccccc3)n2C2CCCCC2)n1 | -2
CCC(CO)n1cnnc1-c1ccncc1 (configuration not stated) | 7
SMILES | GBA activity up
COc1ccc(CN(Cc2cc3cccc(C)c3[nH]c2=O)C(=O)N(C)C)cc1 | 72*
CCCc1nc2ccccc2n2cc3c(=O)n(C)c(=O)n(C)c3c12 | -12
Cc1cc2ccccc2c(=O)n1CC(=O)NCC(=O)N1CCN(c2ccccc2)CC1 | 75*
O=C(c1ccco1)N(Cc1cccs1)C1CCS(=O)(=O)C1 (configuration not stated) | -5
O=c1cnn(-c2ccccc2)c(-c2ccccc2)c1 | -54
COc1cc(-c2ccc(NC(=O)CN3CCCCC3)c(OC)c2)ccc1NC(=O)CN1CCCCC1 | 13
CCOC(=O)CN1C(=O)CSc2ccccc21 | 73*
Cc1ccc(C(=O)c2coc3ccc(O)c(CN4CCN(C)CC4)c23)cc1 | -83
O=C(Nc1ccccc1N1CCCC1)c1cc2ccccc2o1 | -30
CCCCS(=O)(=O)Nc1ccc(C(=O)NCC2CCCO2)cc1 (configuration not stated) | -10
CCOc1ccccc1C1C(C(N)=O)=C(C)Nc2nc(-c3cccc(C)c3)nn21 (configuration not stated) | -37
Cc1ccc(CNn2cnnc2SCC(=O)NC(C)(C)C)cc1 | -22
N/C(=N/O)c1nc(N2CCCCC2)nc(N2CCCCC2)n1 | 89*
Cc1nnc(SCC(=O)NC(C)(C)C)n1CCc1ccccc1 | -7
COCCNC(=O)c1cn(C)c(=O)c2cc(OC)c(OC)cc12 | -37
O=C(NCc1cccs1)c1csc2ccccc12 | -45
Cc1ccc(NC(=O)COS(=O)c2ccc(C)cc2)cc1 (configuration not stated) | -15
CN=C1SC(CC(=O)Nc2sc(C)c(C)c2C(=O)OC)C(=O)N1C (configuration not stated) | -14
CCOC(=O)N1CCN(c2ncnc3c2oc2nc(CC(C)C)c4c(c23)CCC4)CC1 | -44
Cc1occc1C(=O)Nc1cc(C(F)(F)F)ccc1Cl | -6
O=C(OCCN1CCCCC1)c1cc2ccccc2o1 | 71*
CCOC(=O)c1[nH]c(COC(=O)C2CC(=O)N(Cc3ccccc3)C2)c(C(=O)OCC)c1C (configuration not stated) | 6
Cc1ccc(C)n1-c1ccc(N2CCOCC2)cc1 | -3
O=c1oc2ccccc2cc1C1=Nn2c(nnc2-c2cccnc2)SC1 | -9
COc1ccccc1CC(=O)NCC1CCCO1 (configuration not stated) | 10
SMILES | GBA activity up
S=c1[nH]nc(Cc2ccccc2)n1Cc1ccco1 | 101*
Cc1ccc(CN(Cc2cc3cccc(C)c3[nH]c2=O)C(=O)N(C)C)cc1 | -12
Cc1ccc2c(c1)[C@H]1OCC[C@H]1[C@@H](c1ccncc1)N2 | 72*
OC(COCC1CC=CCC1)Cn1cnc2ccccc21 (configuration not stated) | 151*
O=C(/C=C\Nc1ccccn1)c1ccc(Cl)cc1 | 9
CCC(C)n1cnc2c(c1=O)c1nc3ccccc3nc1n2-c1ccc2c(c1)OCCO2 (configuration not stated) | -88
Cc1cccc(-c2nc(CSCC(=O)N3CCN(Cc4ccc5c(c4)OCO5)CC3)c(C)o2)c1 | -51
O=C(CCCN1Cc2ccccc2C1)c1ccc(F)cc1 | 19
O=C1OCCC1Sc1nc2cc(Cl)ccc2s1 (configuration not stated) | -5
COc1cccc(NC(=O)C2C3C=CC4(O3)C2C(=O)N(C(C)C)C4C(=O)NC2CCCCC2C)c1 (configuration not stated) | 68*
Cc1cccc(OCC(=O)OCC(=O)c2c(N)n(C)c(=O)n(C)c2=O)c1 | -18
CCC(C)n1cnc2c(c1=O)c1nc3ccccc3nc1n2Cc1ccc2c(c1)OCO2 (configuration not stated) | 83*
Cc1sc(NC(=O)CN2CCN(c3ccccn3)CC2)c(C#N)c1C | -10
CCOC(=O)c1oc2c(CN3CCCCC3C)c(O)ccc2c(=O)c1-c1ccc(OC)c(OC)c1 (configuration not stated) | -24
Cc1cc2ccccc2c(=O)n1CC(=O)NC1CCCCCC1 | -20
CN(CC(=O)Nc1ccc(F)c(F)c1)S(=O)(=O)c1cccc2nsnc12 | 121*
COc1ccc(C2CC(=O)Nc3ccccc3S2(=O)=O)cc1OC (configuration not stated) | -42
CC1=C(C(N)=O)C(c2cccs2)n2nc(-c3cccc(C)c3)nc2N1 (configuration not stated) | 91*
C=C(C)c1cccc(C(C)(C)NC(=O)NCCCn2ccnc2)c1 | -16
Cn1c(=O)c2c(nc(SCc3ccccn3)n2C)n(C)c1=O | -1
COc1ccc(NC(=O)c2cnc3sccn3c2=O)cc1OC | 8
CCOC(=O)c1nnc(-c2ccccc2)o1 | -17
Cn1c(C(=O)N2CCc3ccccc32)cc2c(=O)n3ccccc3nc21 | -3
